Measurements as given in PubChem BioAssay (NCATS).
Results filed as inconclusive are left out. Where a call stands in place of a potency, no number is given. Active and inactive are the calls of the source. The call rests on the fitted dose curve; in most records, active means well fitted inhibition curve with a large enough effect; inconclusive means small, poorly fitted or top-dose-only effect; inactive means flat fitted curve, though single readings scatter.

Key:
Assay in all cases: qHTS profiling for inhibitors of Plasmodium falciparum proliferation (AID 504749); further: nearly all actives have a fitted effect of over 60% in size
Conditions in all cases: P. falciparum in erythrocytes, SYBR Green DNA, 72 h; series mostly up to 28.7 µM
CP329 = tested on: CP329
Outline: (§1)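 Infected RBCs, 0.3% parasitemia/2.5% Hct final; cpd 72 h, 37 C, 5% CO2; lysis buffer with saponin/triton/SYBR Green I, o/n RT dark; FI 485/535; norm. to artemisinin (0.29 uM) and DMSO.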

CP335 = tested on: CP335
Outline: as §1

DFO2036 = tested on: DFO2036
Outline: as §1

DIV14 = tested on: DIV14
Outline: as §1

DIV17 = tested on: DIV17
Outline: as §1

DIV30 = tested on: DIV30
Outline: as §1

Dd2 = tested on: Dd2
Outline: as §1

ECU = tested on: ECU
Outline: as §1

FAB9 = tested on: FAB9
Outline: as §1

GB4 = tested on: GB4
Outline: as §1

HB3 = tested on: HB3
Outline: as §1

ICS = tested on: ICS
Outline: as §1

JCK = tested on: JCK
Outline: as §1

N140 = tested on: N140
Outline: as §1

P93_24 = tested on: P93_24
Outline: as §1

P94_40 = tested on: P94_40
Outline: as §1

PAD = tested on: PAD
Outline: as §1

PC15 = tested on: PC15
Outline: as §1

PC26 = tested on: PC26
Outline: as §1

PC49 = tested on: PC49
Outline: as §1
Potency means the concentration at half of the fitted maximal effect.

Compound	Potency (CP329)	Potency (CP335)	Potency (DFO2036)	Potency (DIV14)	Potency (DIV17)	Potency (DIV30)	Potency (Dd2)	Potency (ECU)	Potency (FAB9)	Potency (GB4)	Potency (HB3)	Potency (ICS)	Potency (JCK)	Potency (N140)	Potency (P93_24)	Potency (P94_40)	Potency (PAD)	Potency (PC15)	Potency (PC26)	Potency (PC49)
CNC[C@@H](O)[C@@H](O)[C@H](O)[C@H](O)CO	inactive	inactive	inactive	inactive	inactive	inactive	inactive	inactive	inactive	inactive	inactive	inactive	inactive	inactive	inactive	inactive	inactive	inactive	inactive	inactive
CC(C)(S)[C@@H](N)C(=O)O	inactive	inactive	inactive	inactive	inactive	inactive	inactive	inactive	inactive	inactive	inactive	inactive	inactive	inactive	inactive	inactive	inactive	inactive	inactive	inactive
CS(=O)(=O)OCCCCOS(C)(=O)=O	inactive	inactive	inactive	inactive	inactive	inactive	inactive	inactive	inactive	inactive	inactive	inactive	inactive	inactive	inactive	inactive	inactive	inactive	inactive	inactive
CCN(CC)CCOc1ccc(Cc2ccccc2)cc1	inactive	inactive	inactive	–	inactive	inactive	inactive	inactive	inactive	inactive	inactive	inactive	inactive	inactive	inactive	inactive	inactive	inactive	inactive	inactive
Cc1cc(=O)c2c(O)c3c(O)cc(=O)c4c3c3c(cc(O)c1c23)C(C)(C)C=4O	2.13 µM (active)	2.39 µM (active)	1.12 µM (active)	2.39 µM (active)	2.69 µM (active)	–	1.26 µM (active)	2 µM (active)	inactive	2.13 µM (active)	2 µM (active)	0.355 µM (active)	–	1 µM (active)	2.24 µM (active)	2 µM (active)	2.51 µM (active)	3.98 µM (active)	–	7.94 µM (active)
Clc1ccc(C(Cn2ccnc2)OCc2ccsc2Cl)c(Cl)c1 (stereo unspecified)	13.5 µM (active)	4.78 µM (active)	3.16 µM (active)	1.9 µM (active)	1.69 µM (active)	4.78 µM (active)	3.16 µM (active)	1.41 µM (active)	–	1.69 µM (active)	3.16 µM (active)	1 µM (active)	5.01 µM (active)	2.82 µM (active)	2.24 µM (active)	4.47 µM (active)	1 µM (active)	4.47 µM (active)	3.38 µM (active)	4.47 µM (active)
Oc1ccc(OCc2ccccc2)cc1	inactive	inactive	inactive	inactive	inactive	inactive	inactive	inactive	inactive	inactive	inactive	–	inactive	inactive	inactive	inactive	inactive	inactive	inactive	inactive
COc1cc(OC)c(C(=O)CCCN2CCCC2)c(OC)c1	inactive	inactive	inactive	inactive	–	inactive	inactive	inactive	inactive	inactive	inactive	inactive	inactive	inactive	inactive	inactive	inactive	inactive	inactive	inactive
CN(C)c1ccc2nc3ccc(=[N+](C)C)cc-3sc2c1	0.0601 µM (active)	0.0379 µM (active)	0.0708 µM (active)	0.0269 µM (active)	0.019 µM (active)	0.0675 µM (active)	0.0398 µM (active)	0.0251 µM (active)	0.0316 µM (active)	0.0301 µM (active)	0.0224 µM (active)	0.0071 µM (active)	–	0.0562 µM (active)	0.0316 µM (active)	0.0447 µM (active)	0.0316 µM (active)	–	0.0675 µM (active)	inactive
CCOC(=O)c1c(C)n(C)c2ccc(O)cc12	inactive	inactive	inactive	inactive	inactive	inactive	inactive	inactive	inactive	inactive	inactive	inactive	inactive	–	inactive	inactive	inactive	inactive	inactive	inactive
Cn1c(NCCN(CCO)CCCc2ccc([N+](=O)[O-])cc2)cc(=O)n(C)c1=O	inactive	inactive	inactive	inactive	inactive	inactive	inactive	inactive	inactive	inactive	inactive	inactive	inactive	inactive	inactive	inactive	inactive	inactive	inactive	inactive
O=C(O)CCNC(=O)c1ccc(N=Nc2ccc(O)c(C(=O)O)c2)cc1	inactive	inactive	inactive	inactive	inactive	inactive	–	inactive	inactive	inactive	–	inactive	inactive	inactive	inactive	inactive	inactive	inactive	inactive	inactive
COC(=O)C1=C(C)NC(C)=C(C(=O)OCCCN2CCC(c3ccccc3)(c3ccccc3)CC2)C1c1cccc([N+](=O)[O-])c1 (stereo unspecified)	8.49 µM (active)	4.26 µM (active)	7.94 µM (active)	3.38 µM (active)	4.26 µM (active)	4.78 µM (active)	3.55 µM (active)	4.47 µM (active)	–	1.9 µM (active)	8.91 µM (active)	1.41 µM (active)	–	5.01 µM (active)	3.98 µM (active)	4.47 µM (active)	10 µM (active)	11.2 µM (active)	6.01 µM (active)	–
Nc1cc(C(Cl)=C(Cl)Cl)c(S(N)(=O)=O)cc1S(N)(=O)=O	inactive	inactive	inactive	inactive	inactive	inactive	inactive	inactive	inactive	inactive	inactive	inactive	inactive	inactive	inactive	inactive	inactive	inactive	inactive	inactive
CCN(CCO)CCCC(C)Nc1ccnc2cc(Cl)ccc12 (stereo unspecified)	inactive	inactive	inactive	–	inactive	inactive	inactive	–	1.41 µM (active)	–	1 µM (active)	inactive	inactive	inactive	inactive	inactive	inactive	–	inactive	inactive
CC(S)C(=O)NCC(=O)O (stereo unspecified)	inactive	inactive	inactive	inactive	inactive	inactive	inactive	inactive	inactive	inactive	inactive	inactive	inactive	inactive	inactive	inactive	inactive	inactive	inactive	inactive
O=C(NC(Cc1cc(=O)[nH]c2ccccc12)C(=O)O)c1ccc(Cl)cc1 (stereo unspecified)	inactive	inactive	inactive	inactive	inactive	inactive	inactive	inactive	inactive	inactive	inactive	inactive	inactive	inactive	inactive	inactive	inactive	inactive	inactive	inactive
Cc1c(OCC(F)(F)F)ccnc1CS(=O)c1nc2ccccc2[nH]1 (stereo unspecified)	inactive	inactive	inactive	–	inactive	inactive	inactive	inactive	inactive	inactive	inactive	–	inactive	inactive	inactive	inactive	inactive	inactive	inactive	inactive
COC1=C(OC)C(=O)C(CCCCCCCCCCO)=C(C)C1=O	inactive	inactive	inactive	inactive	–	inactive	inactive	inactive	inactive	–	inactive	inactive	inactive	inactive	inactive	–	inactive	inactive	inactive	inactive
CC(C)c1ccc2oc3nc(N)c(C(=O)O)cc3c(=O)c2c1	inactive	inactive	inactive	inactive	inactive	inactive	inactive	–	inactive	inactive	inactive	inactive	inactive	inactive	inactive	inactive	–	inactive	inactive	inactive
Nc1ccn([C@@H]2O[C@H](CO)[C@@H](O)C2O)c(=O)n1 (stereo partly specified)	inactive	inactive	inactive	inactive	inactive	–	inactive	inactive	inactive	inactive	inactive	inactive	inactive	inactive	inactive	inactive	inactive	inactive	–	inactive
O=C(O)c1cc(=O)c2c(OCC(O)COc3cccc4oc(C(=O)O)cc(=O)c34)cccc2o1	inactive	inactive	inactive	inactive	inactive	inactive	inactive	inactive	inactive	inactive	inactive	inactive	inactive	inactive	inactive	inactive	inactive	inactive	inactive	inactive
c1ccc2[nH]c(-c3cscn3)nc2c1	inactive	inactive	inactive	inactive	inactive	inactive	inactive	inactive	inactive	inactive	inactive	inactive	inactive	inactive	inactive	inactive	inactive	inactive	–	inactive
C[C@H](Cn1cnc2c(N)ncnc21)OCP(=O)(O)O	inactive	inactive	inactive	inactive	inactive	inactive	inactive	inactive	inactive	inactive	inactive	inactive	inactive	inactive	inactive	inactive	inactive	inactive	inactive	inactive
